Values joined by “and” are separate entries in the source; they are usually repeats but may differ in a detail not shown here. Identical values can stand only once. Results filed as inconclusive are left out. Where a call stands in place of a potency, no number is given. Some structures have more than one record in an assay (separate samples or runs), and their calls can disagree. Active and inactive are the calls of the source. Unless noted, the call rests on the fitted dose curve; in most records, active means well fitted curve in the direction sought with a large enough effect in the repeat runs; inconclusive means weak or mixed curves; inactive means no such curve, though single readings can be large; an effect the other way counts as inactive or inconclusive.
How the values were obtained:
[1] = qHTS assay to identify small molecule agonists of the RXR signaling pathway - cell viability counter screen (AID 1159529); further: nearly all actives have a fitted effect of over 50% in size; further: potency means the concentration at half of the fitted maximal effect
Outline: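 RXR-alpha-UAS-bla HEK 293T cells in medium with 2% charcoal-stripped FBS were pre-incubated 5 hr, then compound-treated 16 hr at 37 C. Viability was read by CellTiter-Glo luminescence in the same wells as the beta-lactamase assay, with tetraoctyl ammonium bromide as positive control.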

[2] = qHTS assay to identify small molecule antagonists of the retinoid acid receptor (RAR) signaling pathway - cell viability counter screen (AID 1159551); further: nearly all actives have a fitted effect of over 35% in size; further: potency means the concentration at half of the fitted maximal effect
Outline: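 C3RL4 RARE-luciferase cells, 1,000/well, incubated overnight, then dosed with compound plus 1 uM retinol (final). After 6 hr at 37 C, viability read by CellTiter-Glo ATP luminescence following 30 min at room temperature.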

[3] = qHTS assay to identify small molecule antagonists of the retinoic acid receptor (RAR) signaling pathway (AID 1159552; further: nearly all actives have a fitted effect of over 50% in size; further: potency means the concentration at half of the fitted maximal effect)
Outline: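 Retinol signaling pathway inhibitors screened in C3RL4 RARE-luciferase reporter cells seeded overnight at 37 C, then compounds added with 1 uM (final) retinol as pathway substrate. After 6 hr at 37 C, luciferase luminescence read after 30 min at room temperature.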

[4] = qHTS assay to identify small molecule agonists of the retinoic acid receptor (RAR) signaling pathway (AID 1159553)
Outline: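 C3RL4 RARE-luciferase cells were seeded at 1,000/well and grown overnight at 37 C, then exposed to compounds for 6 hr at 37 C, 5% CO2. Luciferase reagent was added and luminescence was read after 30 min at room temperature.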

[5] = qHTS assay to identify small molecule antagonists of the estrogen related receptor (ERR) signaling pathway from Tox21 library - cell viability counter screen (AID 1224834); further: nearly all actives have a fitted effect of over 30% in size; further: potency means the concentration at half of the fitted maximal effect
Outline: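 ERR reporter cells, 2,000 per well, rested 6 h, then exposed to compound in DMSO for 17.5 hours at 37 C. Viability read as fluorescence after 30 min with CellTiter-Fluor.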

[6] = molecular target: Luciferin 4-monooxygenase (Photinus pyralis) (UniProt P08659); assay: qHTS assay to identify small molecule inhibitors of firefly luciferase (AID 1224835); further: nearly all actives have a fitted effect of over 25% in size; further: potency means the concentration at half of the fitted maximal effect
Sequence of Luciferin 4-monooxygenase (Photinus pyralis) (P08659 whole entry, looked up): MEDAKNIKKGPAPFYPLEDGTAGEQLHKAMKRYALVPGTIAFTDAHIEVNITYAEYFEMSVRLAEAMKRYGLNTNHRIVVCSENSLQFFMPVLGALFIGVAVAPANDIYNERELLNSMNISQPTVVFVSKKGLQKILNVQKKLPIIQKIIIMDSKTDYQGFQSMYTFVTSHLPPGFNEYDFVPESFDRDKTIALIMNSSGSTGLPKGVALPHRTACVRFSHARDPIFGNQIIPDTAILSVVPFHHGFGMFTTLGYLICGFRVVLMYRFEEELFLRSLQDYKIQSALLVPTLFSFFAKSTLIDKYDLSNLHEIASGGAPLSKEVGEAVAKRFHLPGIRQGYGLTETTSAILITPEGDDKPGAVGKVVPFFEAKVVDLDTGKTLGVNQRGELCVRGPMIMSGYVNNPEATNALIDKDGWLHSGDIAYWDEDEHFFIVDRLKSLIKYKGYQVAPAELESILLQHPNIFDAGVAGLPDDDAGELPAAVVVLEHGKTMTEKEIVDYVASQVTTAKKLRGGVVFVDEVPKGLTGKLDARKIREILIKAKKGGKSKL
Outline: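 Quantitative HTS format; KM concentrations of both substrates. Purified P. pyralis FLuc activity quantified from luminescence images.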

[7] = qHTS assay to identify small molecule agonists of the constitutive androstane receptor (CAR) signaling pathway - cell viability counter screen (AID 1224836); further: series mostly up to about 92 µM; nearly all actives have a fitted effect of over 45% in size
Outline: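 HepG2 cells stably carrying hCAR and a CYP2B6-2.2kb reporter; 15-concentration compounds plus PK11195 (final 0.75 uM), 23 hr at 37 C/5% CO2. Viability read by CellTiter-Fluor fluorescence.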

[8] = qHTS assay to identify small molecule antagonists of the constitutive androstane receptor (CAR) signaling pathway - cell viability counter screen (AID 1224837); further: series mostly up to about 92 µM; nearly all actives have a fitted effect of over 45% in size
Outline: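 HepG2 cells stably carrying hCAR and CYP2B6-2.2kb reporter, stimulated with 50 nM CITCO and compounds at 15 concentrations for 23 h at 37 C. Viability measured by CellTiter-Fluor fluorescence.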

[9] = molecular target: Nuclear receptor subfamily 1 group I member 3 (Homo sapiens) (UniProt Q14994); assay: qHTS assay to identify small molecule antagonists of the constitutive androstane receptor (CAR) signaling pathway (AID 1224838); further: nearly all actives have a fitted effect of over 40% in size; further: potency means the concentration at half of the fitted maximal effect
Sequence of Nuclear receptor subfamily 1 group I member 3 (Homo sapiens) (Q14994 whole entry, looked up): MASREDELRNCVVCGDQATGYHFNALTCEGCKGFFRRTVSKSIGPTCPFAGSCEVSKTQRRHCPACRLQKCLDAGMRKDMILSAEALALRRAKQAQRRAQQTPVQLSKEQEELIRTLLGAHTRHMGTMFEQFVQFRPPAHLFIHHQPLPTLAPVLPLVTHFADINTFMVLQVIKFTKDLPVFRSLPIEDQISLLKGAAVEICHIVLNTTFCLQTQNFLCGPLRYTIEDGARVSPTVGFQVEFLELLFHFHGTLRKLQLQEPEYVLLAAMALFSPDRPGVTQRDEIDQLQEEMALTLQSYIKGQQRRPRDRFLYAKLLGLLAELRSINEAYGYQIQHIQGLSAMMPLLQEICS
Outline: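 HepG2 cells stably carrying hCAR and a CYP2B6-2.2kb luciferase reporter, seeded 4 hrs before compound (15 concentrations). Stimulated with 50 nM CITCO for 24 hr at 37 C. ONE-Glo luminescence read after 30 min at room temperature.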

[10] = molecular target: Nuclear receptor subfamily 1 group I member 3 (Homo sapiens) (UniProt Q14994); assay: qHTS assay to identify small molecule agonists of the constitutive androstane receptor (CAR) signaling pathway (AID 1224839); further: series mostly up to about 92 µM; nearly all actives have a fitted effect of over 15% in size
Outline: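 HepG2 cells stably co-transfected with hCAR and a CYP2B6-2.2kb luciferase reporter; compounds at 15 concentrations with 0.75 uM PK11195 present. After 24 hr at 37 C, luciferase read by ONE-Glo luminescence.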

[11] = qHTS assay to identify small molecule antagonists of the estrogen related receptor signaling pathway with the pleiotropic PPARgamma coactivator (PGC) from Tox21 10K library - cell viability counter screen (AID 1224840; active means well fitted cell-killing curve with a large enough effect in the repeat runs, not every such curve was filed as active; further: nearly all actives have a fitted effect of over 40% in size; further: potency means the concentration at half of the fitted maximal effect)
Outline: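 PGC/ERR cells (2,000/well) plated 6 h, then compound-treated for 17.5 h at 37 C. Viability measured by CellTiter-Fluor fluorescence after 30 min at 37 C, multiplexed with the pathway assay.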

[12] = qHTS assay to identify small molecule antagonists of the estrogen related receptor signaling pathway with the pleiotropic PPARgamma coactivator (PGC) from Tox21 10K library (AID 1224841; call rule not given here; further: series mostly up to about 92 µM; actives are mostly falling curves and most rising ones were filed inactive; nearly all actives have a fitted effect of over 50% in size)
Outline: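 PGC/ERR cell line, 2,000 cells/well, pre-incubated 6 hours at 37 C, then exposed to compounds for 18 hours at 37 C; luciferase read with One-Glo luminescence after 30 min at room temperature.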

[13] = qHTS assay to identify small molecule agonists of the estrogen related receptor signaling pathway with the pleiotropic PPARgamma coactivator (PGC) from Tox21 10K library (AID 1224842); further: nearly all actives have a fitted effect of over 15% in size
Outline: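 PGC/ERR reporter cells (NTP line) were seeded 2,000 per well, rested 6 h at 37 C/5% CO2, then pin-dosed with compounds in DMSO for 18 h at 37 C; luciferase read by One-Glo luminescence after 30 min at room temperature.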

[14] = molecular target: Thyrotropin receptor (Homo sapiens) (UniProt P16473); assay: qHTS assay to identify small molecule agonists of the thyroid stimulating hormone receptor (TSHR) signaling pathway (AID 1224843; calls by dose curve; further: nearly all actives have a fitted effect of over 45% in size)
Sequence of Thyrotropin receptor (Homo sapiens) (P16473 whole entry, looked up): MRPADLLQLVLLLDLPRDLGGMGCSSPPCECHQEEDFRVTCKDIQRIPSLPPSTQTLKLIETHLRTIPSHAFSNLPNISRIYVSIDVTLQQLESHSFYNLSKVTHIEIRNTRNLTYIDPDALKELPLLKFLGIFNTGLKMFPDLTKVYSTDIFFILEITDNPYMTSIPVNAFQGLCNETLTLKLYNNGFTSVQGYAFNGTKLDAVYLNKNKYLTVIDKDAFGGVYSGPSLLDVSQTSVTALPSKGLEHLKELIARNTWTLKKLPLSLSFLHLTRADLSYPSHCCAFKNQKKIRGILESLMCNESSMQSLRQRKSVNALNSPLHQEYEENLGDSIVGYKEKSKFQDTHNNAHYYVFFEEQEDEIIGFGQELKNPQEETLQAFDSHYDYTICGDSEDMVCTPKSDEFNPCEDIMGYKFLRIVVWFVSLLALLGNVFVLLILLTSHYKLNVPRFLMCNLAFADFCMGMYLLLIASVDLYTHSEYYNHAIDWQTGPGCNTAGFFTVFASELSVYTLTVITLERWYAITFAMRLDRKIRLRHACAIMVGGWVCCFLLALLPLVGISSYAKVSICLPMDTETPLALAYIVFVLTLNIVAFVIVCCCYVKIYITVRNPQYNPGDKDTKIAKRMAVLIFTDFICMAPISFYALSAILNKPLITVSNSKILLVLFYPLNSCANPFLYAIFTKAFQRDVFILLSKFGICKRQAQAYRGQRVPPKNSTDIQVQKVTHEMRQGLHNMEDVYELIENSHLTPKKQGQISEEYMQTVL
Outline: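 TSHR-expressing HEK293 cells (800 per well) were exposed to compounds for 30 min at room temperature. cAMP was then detected by HTRF competition with cAMP-d2 and anti-cAMP cryptate, read after 1 h at room temperature. Fifteen concentrations, triplicate.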

[15] = qHTS assay to identify small molecule antagonists of the estrogen related receptor (ERR) signaling pathway - cell viability counter screen (AID 1224818); further: series mostly up to about 46 µM
Outline: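 ERR cells, 2,000 per well, compound added after 6 h and incubated 17.5 h at 37 C. Viability read by CellTiter-Fluor fluorescence after a further 30 min at 37 C.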

[16] = qHTS assay to identify small molecule antagonists of the estrogen related receptor signaling pathway with the pleiotropic PPARgamma coactivator (PGC) cell viability counter screen (AID 1224822; further: series mostly up to about 46 µM)
Outline: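 PGC/ERR cells rested 6 h, then compound-treated 17.5 h at 37 C. CellTiter-Fluor added for 30 min at 37 C, viability measured by fluorescence intensity.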

Structure (SMILES) | Potency [1] | Potency [2] | Potency [3] | Potency [4] | Potency [5] | Potency [6] | Potency [7] | Potency [8] | Potency [9] | Potency [10] | Potency [11] | Potency [12] | Potency [13] | Potency [14] | outcome [15] | Potency [16]
CCNc1nc(Cl)nc(NCC)n1 | inactive | inactive | inactive | inactive | inactive | inactive | inactive | inactive | inactive | inactive | inactive | inactive | inactive | inactive | – | –
COCC(=O)N(c1c(C)cccc1C)C(C)C(=O)OC (centres undefined) | inactive | inactive | inactive | inactive | inactive | inactive | inactive | inactive | inactive | inactive | inactive | inactive | inactive | inactive | – | –
Cc1cc(Cl)ccc1OCC(=O)O | inactive | inactive | – | – | inactive | inactive | inactive | inactive | inactive | inactive | inactive | – | – | inactive | – | –
CC[N+](CC)(CC)CC | inactive | inactive | – | inactive | inactive | – | inactive | inactive | inactive | inactive | inactive | – | – | inactive | inactive | inactive
CCCC[n+]1cccc(C)c1 | inactive | inactive | – | – | inactive | inactive | inactive | inactive | – | – | inactive | – | – | – | – | –
N#CS | inactive | inactive | – | – | inactive | – | inactive | inactive | – | – | inactive | – | – | – | – | –
C[N+](C)(C)Cc1ccccc1 | inactive | inactive | – | – | inactive | inactive | inactive | inactive | – | – | inactive | – | – | inactive | – | –
CCCCCCCCCCCCCCCCn1cc[n+](C)c1 | – | inactive and 61.7 µM (active) and 43.4 µM (active) | inactive and 27.6 µM (active) and 13.7 µM (active) | inactive | – | 81.4 µM (active) and inactive | – | – | inactive and 30.9 µM (active) and 27.4 µM (active) | – | inactive and 61.7 µM (active) and 27.4 µM (active) | – | – | inactive | – | –
CNC | inactive | inactive | – | – | inactive | inactive | inactive | inactive | – | – | inactive | – | – | – | – | –
CCC[N+]1(C)CCCCC1 | inactive | inactive | – | – | inactive | inactive | inactive | inactive | – | – | inactive | – | – | inactive | – | –
CCCCCCCCCCn1cc[n+](C)c1 | inactive | inactive | – | – | inactive and 8.62 µM (active) | inactive | – | inactive | – | – | inactive | – | – | – | – | –
CCCCCCn1cc[n+](C)c1 | inactive | inactive | – | – | inactive | inactive | inactive | inactive | – | – | inactive | – | – | – | – | –
COc1ccc(N)cc1 | inactive | inactive | – | – | – | inactive | inactive | inactive | – | – | inactive | – | – | inactive | – | –
CCCCCCCCCCCCOS(=O)(=O)O | 34.7 µM (active) and 21.9 µM (active) and inactive | inactive | – | – | inactive | – | inactive | inactive | – | – | inactive | – | – | – | – | –
CCCC[N+]1(C)CCCCC1 | inactive | inactive | – | – | inactive | inactive | inactive | inactive | – | – | inactive | – | – | inactive | – | –
O=c1nc(O)n(Cl)c(=O)n1Cl | inactive | inactive | – | – | inactive | inactive | inactive | inactive | – | – | inactive | inactive | inactive | – | – | –
CCCn1cc[n+](C)c1 | inactive | inactive | – | – | inactive | inactive | inactive | inactive | – | – | inactive | – | – | inactive | – | –
